In PubChem BioAssay (Tox21):
Inconclusive results are not listed. Activity calls are given as the source filed them. Unless noted, calls follow the shape of the dose curve; as a rule, active = well fitted curve in the direction sought with a large enough effect in the repeat runs; inconclusive = weak or mixed curves; inactive = no such curve, though single readings can be large; an effect the other way counts as inactive or inconclusive.

Tests used:
[1] = qHTS assay for small molecule agonists of the p53 signaling pathway (AID 651631; calls by dose curve; also: nearly all actives have a fitted effect of over 15% in size; also: potency is read from the fitted curve at half-maximal effect)
Summary of the method: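 Quantitative high-throughput format: 4,000 p53RE-bla HCT-116 cells/well, 5 h pre-incubation, 16 h compound exposure at 37 °C, 2 h room-temperature substrate step, fluorescence intensity measured.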

[2] = qHTS assay for small molecules that induce genotoxicity in human embryonic kidney cells expressing luciferase-tagged ATAD5 (AID 651632); also: nearly all actives have a fitted effect of over 15% in size; also: potency is read from the fitted curve at half-maximal effect
Summary of the method: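 Increased luciferase signal from ATAD5-tagged reporter cells indicates DNA-damage-driven ATAD5 induction. HEK293T cells are treated for 16 hr at 37C before detection with Amplite.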

[3] = qHTS assay for small molecule agonists of the p53 signaling pathway - cell viability (AID 651633; calls by dose curve;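 also: p53RE-bla HCT reporter cells with a stable beta-lactamase p53 reporter; series mostly up to about 83 µM; nearly all actives have a fitted effect of over 30% in size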)
Summary of the method: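 Viability counter-read: CellTiter-Glo luminescence (30 min, room temperature) in the same p53RE-bla plates. These plates had been exposed to compounds for 16 h at 37 C.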

[4] = qHTS assay for small molecules that induce genotoxicity in human embryonic kidney cells expressing luciferase-tagged ATAD5 - cell viability (AID 651634; calls by dose curve; also: nearly all actives have a fitted effect of over 25% in size)
Summary of the method: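 Cytotoxicity counterscreen in HEK293T cells bearing an ATAD5-luciferase reporter: live-cell protease activity measured by CellTiter-Fluor fluorescence after 15.5 hr compound exposure.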

[5] = qHTS assay for small molecule disruptors of the mitochondrial membrane potential - cell viability (AID 720634; calls by dose curve;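 also: human HepG2 liver cancer cells; series mostly up to about 83 µM; nearly all actives have a fitted effect of over 20% in size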)
Summary of the method: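 After overnight attachment at 37 C, HepG2 cells received compound or DMSO vehicle for 1 hr. Viability is then taken from ATP-driven luminescence following a 30 min room-temperature CellTiter-Glo step.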

[6] = qHTS assay for small molecule disruptors of the mitochondrial membrane potential (AID 720635)
Summary of the method: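 Mitochondrial membrane potential tracked with Mito-MPS dye, red aggregates (ex 540/em 590 nm) against green monomers (ex 490/em 535 nm). Compound treatment 1 hr at 37C, dye 30 min in HepG2.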

[7] = qHTS assay to test for compound auto fluorescence at 590 nm (red) in HepG2 cells (AID 720674)
Summary of the method: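 Red autofluorescence (Ex/Em 540/590 nm, Rose Bengal sodium equivalents) was measured in HepG2 cells, 2,000 per well in MEM plus 10% FBS, plated overnight at 37 C. Readings were taken 1 hr after adding 23 nL compound or DMSO, at 37 C and 5% CO2.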

[8] = qHTS assay to test for compound auto fluorescence at 590 nm (red) in HEK293 cells (AID 720679)
Summary of the method: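 Using HEK293 cells at 2,000 per well, the screen added 23 nL of each compound after cell attachment and incubated overnight (37C, 5% CO2). The plate reader then captured red-label fluorescence, Ex/Em 540/590nm.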

[9] = qHTS assay to test for compound auto fluorescence at 535 nm (green) in HEK293 cells (AID 720680)
[10] = qHTS assay to test for compound auto fluorescence at 460 nm (blue) in HEK293 cell free culture (AID 720681)
Summary of the method: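 Blue fluorescence (Ex 405/Em 460 nm, triamterene-equivalent) was read immediately after pin transfer of compound or DMSO into medium (DMEM, 10% FBS) without cells.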

[11] = qHTS assay to test for compound auto fluorescence at 535 nm (green) in HEK293 cell free culture (AID 720682)
Summary of the method: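 Measurement is a direct plate read of green fluorescence (485 nm in, 535 nm out) after compound addition to serum-supplemented DMEM lacking cells, with fluorescein used to express intensities.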

[12] = qHTS assay to test for compound auto fluorescence at 590 nm (red) in HEK293 cell free culture (AID 720683)
Summary of the method: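 Red-channel autofluorescence of compounds in culture medium (DMEM, 10% FBS), no cells, measured at 540/590 nm. Rose Bengal sodium is the reference fluorophore for equivalence.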

[13] = qHTS assay to test for compound auto fluorescence at 590 nm (red) in HepG2 cell free culture (AID 720684)
Summary of the method: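 Steps: dispense MEM/10% FBS medium, no cells; pin compound or DMSO vehicle; read red channel, Ex/Em 540/590 nm. Output given as Rose Bengal sodium equivalents.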

[14] = qHTS assay to test for compound auto fluorescence at 460 nm (blue) in HepG2 cell free culture (AID 720685)
Summary of the method: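 Compound (23 nL) or DMSO pinned into cell-free MEM with 10% FBS; blue fluorescence read at 405/460 nm excitation/emission, expressed as auto-fluorescence equivalency to triamterene.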

[15] = qHTS assay to test for compound auto fluorescence at 535 nm (green) in HepG2 cell free culture (AID 720686)
[16] = qHTS assay to test for compound auto fluorescence at 535 nm (green) in HepG2 cells (AID 720675)
[17] = qHTS assay to test for compound auto fluorescence at 460 nm (blue) in HEK293 cells (AID 720678)
Summary of the method: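 Measured: blue fluorescence (Ex 405/Em 460 nm) of compound-treated HEK293 cells, incubated overnight at 37C with 5% CO2 and scaled to triamterene equivalents.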

[18] = target: Glucocorticoid receptor (Homo sapiens) (UniProt P04150); test: qHTS assay to identify small molecule antagonists of the glucocorticoid receptor (GR) signaling pathway (AID 720692; active = well fitted inhibition curve with a large enough effect in the signal ratio in the repeat runs, not every such curve was filed as active; the % refers to the signal ratio)
Glucocorticoid receptor (Homo sapiens), sequence (P04150 whole entry, looked up): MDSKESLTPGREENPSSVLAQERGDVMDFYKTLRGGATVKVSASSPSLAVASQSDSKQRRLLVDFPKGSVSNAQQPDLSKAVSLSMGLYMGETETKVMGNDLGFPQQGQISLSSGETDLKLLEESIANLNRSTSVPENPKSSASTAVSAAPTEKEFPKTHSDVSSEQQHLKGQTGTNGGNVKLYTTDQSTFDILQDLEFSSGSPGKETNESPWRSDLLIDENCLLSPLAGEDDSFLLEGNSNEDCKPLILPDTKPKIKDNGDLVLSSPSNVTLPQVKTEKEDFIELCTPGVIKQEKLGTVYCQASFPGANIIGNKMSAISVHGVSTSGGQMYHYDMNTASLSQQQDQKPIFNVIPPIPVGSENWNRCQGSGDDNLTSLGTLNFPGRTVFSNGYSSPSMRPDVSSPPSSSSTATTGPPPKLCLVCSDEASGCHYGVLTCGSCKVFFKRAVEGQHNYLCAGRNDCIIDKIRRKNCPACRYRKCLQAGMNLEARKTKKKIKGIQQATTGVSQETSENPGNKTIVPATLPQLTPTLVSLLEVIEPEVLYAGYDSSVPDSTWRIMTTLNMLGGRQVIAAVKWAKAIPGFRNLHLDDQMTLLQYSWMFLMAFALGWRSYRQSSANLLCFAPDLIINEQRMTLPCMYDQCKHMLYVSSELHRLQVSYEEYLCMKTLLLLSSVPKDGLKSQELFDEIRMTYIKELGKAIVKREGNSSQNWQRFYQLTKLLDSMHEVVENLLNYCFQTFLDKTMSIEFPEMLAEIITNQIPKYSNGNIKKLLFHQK
Summary of the method: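 Cells plated, rested 4 h at 37 C/5% CO2; compounds in DMSO pin-transferred; dexamethasone added to 5 nM final; 18 h at 37 C; B/G FRET substrate added, 2 h room temperature; fluorescence measured.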

[19] = qHTS assay to test for compound auto fluorescence at 460 nm (blue) in HepG2 cells (AID 720687)
Summary of the method: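 Blue-channel autofluorescence (Ex/Em 405/460 nm, triamterene-equivalent) was measured after 1 hr compound exposure at 37 C, 5% CO2. Cells were HepG2, plated overnight at 37 C in MEM plus 10% FBS.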

[20] = target: Glucocorticoid receptor (Homo sapiens) (UniProt P04150); test: qHTS assay to identify small molecule agonists of the glucocorticoid receptor (GR) signaling pathway (AID 720691; active = well fitted activation curve with a large enough effect in the signal ratio in the repeat runs, not every such curve was filed as active; the % refers to the signal ratio)
Summary of the method: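 Agonist mode in a HeLa line carrying a GRE-controlled beta-lactamase reporter. Compounds act for 18 h at 37 C before a 2 h room-temperature FRET substrate step and fluorescence reading.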

Measured: Potency

CC(=O)Nc1ccn(C2COC(COC(=O)c3ccccc3)O2)c(=O)n1 (configuration not stated)
active: [1] 3.76 µM
not listed: [16] | [17] | [18] | [19] | [20]
inactive: all other assays above

CCn1nc(Cc2ccccc2)cc1C1CCN(C[C@H]2C[C@H](N(C)[C@@H](C(=O)O)C(C)C)C[C@@H]2c2cccc(F)c2)CC1
not listed: [6] | [12] | [19] | [20]
inactive: all other assays above

O=C(O)c1cc(C(=O)O)c(C(=O)O)cc1C(=O)O
not listed: [6]
inactive: all other assays above

CCCCCCCCCCCCCCCCC(=O)O
not listed: [6] | [10]
inactive: all other assays above

CNc1ccccc1
not listed: [10] | [12] | [17] | [18]
inactive: all other assays above

Clc1cc(Cl)c2c(c1)N=C1CCCCCN1C2
not listed: [6] | [12] | [20]
inactive: all other assays above

Clc1ccccc1-c1nc(-c2ccncc2)no1
active: [2] 6.68 µM
not listed: [16] | [18]
inactive: all other assays above

CCCC1CCCC(=O)O1 (configuration not stated)
not listed: [16] | [17]
inactive: all other assays above

O=C1CCCN1CCO
not listed: [14] | [16] | [19]
inactive: all other assays above

CS(C)=O
not listed: [6] | [12] | [14] | [20]
inactive: all other assays above

O=C(O)c1ccccc1[N+](=O)[O-]
not listed: [6]
inactive: all other assays above

CCCCCCC/C=C/C=O
not listed: [6] | [10] | [18]
inactive: all other assays above

CC(=O)S[C@H](C(=O)N[C@H]1Cc2ccccc2[C@H]2CCC[C@@H](C(=O)O)N2C1=O)C(C)C
not listed: [10] | [16]
inactive: all other assays above

O=C(Cl)c1cc(Cl)cc(Cl)c1
not listed: [6]
inactive: all other assays above

Nc1cccc2c(=O)[nH][nH]c(=O)c12
not listed: [16] | [17] | [20]
inactive: all other assays above

CCCCOc1ccc(N)cc1
not listed: [6] | [10] | [14]
inactive: all other assays above
